Most compounds without a hit are left out; they make up all but 3.5% or so of the library.
TEAD-YAP block: TEAD-YAP interaction inhibition | HEK-TIYL cells, TEAD-Gal4/YAP UAS-luciferase luminescence | inhibition, % at 9.12 µM | 640,000 compounds, 1.4% hits | AID 1259422; in the data active = inhibition above about 32%;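 note: 0% = median of test compound wells and 100% = reference inhibitor wells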
FBW7 act: human FBW7 E3 ligase activation, primary screen; 650,000 compounds, 0.13% hits; normalized activity (activation), % at 26.1 µM; AlphaScreen FBW7–phospho-cyclin E peptide binding, activator screen; AID 1259310; in the data active = normalized activity above about 1.9%;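 note: purified mutant Fbw7 with reduced substrate affinity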
Target sequence (Q969H0 whole entry, looked up): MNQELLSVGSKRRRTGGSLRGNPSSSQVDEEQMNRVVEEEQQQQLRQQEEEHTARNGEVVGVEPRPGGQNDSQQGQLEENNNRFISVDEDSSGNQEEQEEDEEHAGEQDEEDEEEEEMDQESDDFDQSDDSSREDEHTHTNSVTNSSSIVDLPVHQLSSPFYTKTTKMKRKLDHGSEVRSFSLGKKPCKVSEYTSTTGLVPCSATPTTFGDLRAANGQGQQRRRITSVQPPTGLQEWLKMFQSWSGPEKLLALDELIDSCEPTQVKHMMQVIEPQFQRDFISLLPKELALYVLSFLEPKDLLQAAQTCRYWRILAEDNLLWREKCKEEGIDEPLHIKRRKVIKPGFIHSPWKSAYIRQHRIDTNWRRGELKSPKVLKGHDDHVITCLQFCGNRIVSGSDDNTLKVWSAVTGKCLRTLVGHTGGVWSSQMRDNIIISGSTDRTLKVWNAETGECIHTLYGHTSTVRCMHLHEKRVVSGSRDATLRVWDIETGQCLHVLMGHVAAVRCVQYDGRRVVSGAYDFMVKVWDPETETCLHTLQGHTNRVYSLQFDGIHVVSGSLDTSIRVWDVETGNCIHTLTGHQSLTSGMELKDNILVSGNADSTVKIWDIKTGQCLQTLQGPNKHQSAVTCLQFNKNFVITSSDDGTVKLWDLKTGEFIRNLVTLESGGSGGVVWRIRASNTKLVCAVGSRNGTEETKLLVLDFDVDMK
GPR151 ag: activates the human receptor GPR151; PathHunter beta-arrestin GPR151 cells, luminescence; activation, % at 11.2 µM; 650,000 compounds, 1% hits; Q8TDV0; in the data active = activation above about 4.9%;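 note: 0% = median of compound wells and 100% = cells with positive control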
MITF primary: human MITF inhibition, primary screen; 650,000 compounds, 0.91% hits; inhibition, % at 2.6 µM; AlphaScreen MITF homodimerization, bead proximity signal; O75030; in the data active = inhibition above about 50%;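 note: 0% = vehicle wells with protein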
GPR151 conf act: confirmation of human GPR151 activators | shares compounds with GPR151 ag | GPR151 PathHunter beta-arrestin cells, luminescence, 90 min; % of EA-reagent control over plate median | activation, % at 11.2 µM | 6,700 tested, under 10 active | AID 1508609;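 active = mean percent activation across replicates above the confirmation screen cutoff of 4.91%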
GPR119 counter: GPR119 activation, counter-screen for GPR151 activators; shares compounds with GPR151 ag; GPR119 PathHunter beta-arrestin cells, luminescence, 90 min; 0 = compound-well median, 100 = enzyme-acceptor control; activation, % at 11.2 µM; 6,700 compounds, 0.3% hits; AID 1508611;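 active = mean percent activation in the counterscreen above 29.09%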;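 note: counterscreen on off-target GPR119 to flag nonselective hits from the GPR151 activator screen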
The depositor's hits bear a star; / = no result given; ! = a repeat was not active.

SMILES | TEAD-YAP block | FBW7 act | GPR151 ag | MITF primary | GPR151 conf act | GPR119 counter
Cc1nn(C(C)C(=O)N2CCCC2)c(=O)c2cc3sccc3n12 (stereo not drawn) | -4.7 | 0.1 | 0.3 | 9.3 | / | /
CC(C(=O)N1c2ccccc2CC1C)N1CCN(c2ccccn2)CC1 (stereo not drawn) | 13.2 | 0.5 | 5.3* | 14.3 | 0.4 | -8.1
CN1CCN(/N=C(\NO)c2nonc2N)CC1 | -24.8 | 0.2 | 12.8*! | -18.4 | 0.0 | -1.1
CCOC(=O)C(NC(=O)c1cccc(C(F)(F)F)c1)(Nc1sc2c(c1C#N)CCCC2)C(F)(F)F (stereo not drawn) | 3.2 | 0.0 | 0.0 | 20.1 | / | /
COc1ccc(S(=O)(=O)Nc2cccc(Br)c2)cc1C | 2.4 | 0.0 | 13.5* | -1.0 | 1.3 | 1.0
COc1ccccc1C1(NC(=O)CCn2nc(C)cc2C)CCCC1 | 8.4 | 0.1 | 5.0* | -11.4 | 0.7 | -2.6
C[C@@H](O)[C@@H]1NC(=O)[C@H]2CN(Cc3ccccc3)CCN2C1=O | 8.0 | 0.9 | -1.1 | 23.0 | / | /
CCOc1cccc(-c2cc(C(=O)N/N=C(\C)c3cccs3)[nH]n2)c1 | -9.5 | 0.1 | 1.4 | 13.7 | / | /
CCOC(=O)c1cccc(Nc2nc(-c3ccccc3Cl)nc3ccccc23)c1 | 11.3 | 0.0 | 0.2 | 2.5 | / | /
O=C(Cc1ccccc1)n1nc(-c2cccnc2)nc1NCc1ccccc1 | -6.9 | 0.0 | -0.7 | -0.2 | / | /
Cc1ccccc1N(CC(=O)N1CCOCC1)S(=O)(=O)c1ccc(Cl)cc1 | 3.6 | -0.2 | 14.0* | -6.2 | 0.5 | 2.9
COc1ccc(-c2nc(C(N)=O)c3[nH]c(=O)n(-c4ccc(F)cc4)c3n2)cc1OC | 8.4 | 0.2 | -2.0 | 1.2 | / | /
COc1ccc(OC)c([C@@H]2[C@@H](C(=O)c3ccccc3)N3c4ccccc4C=C[C@@H]3C2(C#N)C#N)c1 | -4.1 | -0.1 | -0.2 | 6.2 | / | /
COc1ccc(-c2nnc(SCc3nc4ccccc4[nH]3)n2-c2ccccc2)cc1OC | -13.3 | 0.2 | 5.0* | -13.8 | -0.6 | -1.9
CCCCNCCOCCOc1c(C)cccc1Cl | 10.9 | 0.0 | 3.7 | 45.8 | / | /
CCN(CC)c1nc(NCCO)nc(N2CCN(c3ccccn3)CC2)n1 | 4.5 | 0.0 | 7.6* | 14.0 | 0.3 | -3.9
COc1ccc(C)cc1NC(=S)N1CCN(c2ccccn2)CC1 | -6.5 | -0.2 | 5.1* | -0.5 | 0.0 | -5.1
O=S(=O)(Nc1ccc(-n2cnnn2)cc1)c1ccc(S(=O)(=O)N2CCCCC2)cc1 | 5.4 | 0.2 | 0.8 | -2.5 | / | /
C=CCc1cc(OC)ccc1OCCCCN1CCOCC1 | -1.5 | -0.2 | -0.9 | 32.6 | / | /
Cc1ccccc1CN1CCC(N2CCC(C(=O)NCC3CCCO3)CC2)CC1 (stereo not drawn) | 9.5 | 0.0 | 8.4* | 6.1 | 0.5 | 18.3
CCN(CC)C(=O)C1CCCN(c2nc(NCc3ccccc3)nc(N(CC)CC)n2)C1 (stereo not drawn) | 4.2 | 0.0 | 1.4 | 3.3 | / | /
Cc1ccc(NC2=NCC(=O)N2Cc2cccs2)c(C)c1 | 12.6 | 0.0 | 0.2 | 9.2 | / | /
CC(=O)Nc1cc(C(=O)O)cc(N)c1Cl | 0.5 | 0.5 | 5.5* | 15.9 | -0.6 | -1.9
CNC(=O)Cn1nc(-c2ccc(C)cc2)c2ccccc2c1=O | -3.5 | 0.2 | 2.0 | 6.7 | / | /
CNc1ccccc1-c1nc2cc3ccccc3cc2[nH]c1=O | -32.2 | 0.0 | 0.8 | 15.1 | / | /
SMILES | TEAD-YAP block | FBW7 act | GPR151 ag | MITF primary | GPR151 conf act | GPR119 counter
CCCCCOC(=O)C1=C(C)NC2=C(C(=O)CCC2)C1c1cc(Br)c(O)c(OCC)c1 (stereo not drawn) | 1.5 | 0.2 | 5.5* | 8.8 | -1.3 | -3.4
CSc1nsc(NC(=O)Cc2n[nH]c(=O)c3ccccc23)n1 | -4.0 | -0.2 | -1.3 | -4.2 | / | /
Cc1ccccc1C(=O)NC(=S)Nc1ccc(Cc2ccncc2)cc1 | 8.1 | 0.3 | 18.7* | 18.9 | -0.3 | -15.8
CC1CCCCC1Nc1ccc([N+](=O)[O-])cc1C#N (stereo not drawn) | -3.1 | -0.1 | -0.1 | 0.5 | / | /
CCOCCOC(=O)C1=C(C)NC2=C(C(=O)CC(c3ccc(Cl)cc3)C2)C1c1ccc(Cl)cc1 (stereo not drawn) | 17.4 | 0.4 | 7.4* | -1.2 | -1.2 | -3.9
CCOc1ccc(NC(=O)C2=CCN(S(=O)(=O)c3ccccc3)CC2)cc1 | -4.5 | -0.3 | 5.4* | -4.3 | 0.0 | 2.4
CCCCCCn1c(N/N=C/c2ccc([N+](=O)[O-])cc2)nc2c1c(=O)[nH]c(=O)n2C | 10.8 | 0.1 | 5.9* | -1.2 | -0.1 | 2.6
CCNC(=O)C(=O)NCC1OCCCN1S(=O)(=O)c1ccccc1 (stereo not drawn) | 0.3 | 0.1 | 5.2* | 1.8 | -0.2 | -9.1
C/C(=N\NC(=O)c1cc(C(C)C)[nH]n1)c1ccncc1 | -21.1 | 0.1 | 3.0 | 2.2 | / | /
CCOC(=O)CC(C(C)C)N(Cc1ccc(Cl)c([N+](=O)[O-])c1)S(=O)(=O)c1ccc(Cl)cc1 (stereo not drawn) | -7.7 | 0.0 | 9.1* | 9.2 | -0.9 | -10.2
O=C(c1cc2ccccc2oc1=O)N(Cc1ccc2c(c1)OCO2)CC1CCCO1 (stereo not drawn) | 6.2 | -0.1 | 7.3* | 7.5 | 0.6 | 6.6
O=C1c2ccccc2-c2onc3c(N4CCOCC4)cc(NCCO)c1c23 | 14.8 | -0.6 | -2.1 | 33.3 | / | /
CCOC(=O)c1sc2ncn(N3Cc4ccccc4C3=N)c(=O)c2c1C | 10.2 | 0.6 | -1.7 | 1.0 | / | /
CCOc1c(Br)cc(C2C(C(=O)N3CCOCC3)=C(C)NC3=C2C(=O)CCC3)cc1OC (stereo not drawn) | 3.9 | 0.1 | 6.2* | -0.9 | -0.5 | -0.9
COc1ccc(S(=O)(=O)Nc2cc(-n3c(C)nc4ccccc4c3=O)ccc2F)cc1F | -13.5 | -0.4 | -0.3 | 0.1 | / | /
CC(C)N(C(=O)C(F)(F)F)C(C(=O)NC1CCCCC1)c1ccncc1 (stereo not drawn) | -0.5 | 0.0 | 5.8* | -3.7 | 1.1 | 5.4
O=C(Nc1ccc(S(=O)(=O)NCc2cccnc2)cc1)c1ccccc1Cl | 28.4 | -0.1 | 0.8 | 2.5 | / | /
CCc1ccc(C(=O)NC(CC(C)C)C(=O)Nc2cc(C)on2)cc1 (stereo not drawn) | 0.1 | -0.4 | 5.3* | 3.5 | 0.3 | -0.7
CC1(C)Cc2cccc(OCC(=O)OCC(=O)c3ccc(Cl)s3)c2O1 | 8.7 | 0.1 | 0.6 | 12.8 | / | /
CC1(C)CC(=O)C(C=Nc2ccc(NC3=C(C#N)C(=O)CC(C)(C)C3)cc2)=C(O)C1 | -1.3 | 0.4 | 7.1* | 16.4 | 0.6 | -2.2
COc1ccc2nc(NC(=O)C34CCC(C)(C(=O)C3)C4(C)C)sc2c1 (stereo not drawn) | -10.9 | -0.1 | 9.1* | -4.4 | -0.5 | -9.0
O=C(Oc1ccc(OC(=O)c2ccncc2)cc1)c1ccncc1 | -7.7 | -0.1 | 10.2* | 8.9 | -1.3 | -14.7
O=C(Cn1c(=O)oc2cc(S(=O)(=O)N3CCCCC3)ccc21)Nc1ccccc1Cl | 10.4 | 0.1 | 0.2 | 4.0 | / | /
CCOC(=O)c1sc(N2C(=O)C(=O)/C(=C(/O)c3ccccc3)C2c2ccc(C(C)C)cc2)nc1C (stereo not drawn) | 2.1 | -0.2 | -0.5 | -7.3 | / | /
CC12CN3CC(C)(CN(C1)C3c1ccc(Br)cc1)C2O (stereo not drawn) | -2.8 | -0.1 | 0.0 | -1.1 | / | /
Cc1ccc2nc(-c3ccc(NC(=O)Cc4ccccc4)cc3)sc2c1 | -17.6 | -0.4 | 0.6 | -4.5 | / | /
Cn1c(=O)c2c(nc(Sc3nc([N+](=O)[O-])nn3CC(N)=O)n2C)n(C)c1=O | 1.8 | -0.1 | 0.3 | 10.4 | / | /

Screening results deposited in PubChem by The Scripps Research Institute Molecular Screening Center.
